Out of some 17,000 compounds screened, about 260 (1.5%) were called active.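 The calls were made as follows: active = spot fluorescence over background with P-value below 7% in all four replicate spots, showing protein binding; inactive = the rest.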 The list comes from a sample in which actives are over-represented; it also holds similar structures and randomly drawn compounds.
These molecules were tested against Myc proto-oncogene protein (Homo sapiens) (UniProt P01106) (assay: binders of human c-Myc, primary screen, biochemical, small molecule microarray, anti-His fluorescence (AID 624141)). Conditions: His-c-Myc binding.
Sequence of Myc proto-oncogene protein (Homo sapiens) (P01106 whole entry, looked up): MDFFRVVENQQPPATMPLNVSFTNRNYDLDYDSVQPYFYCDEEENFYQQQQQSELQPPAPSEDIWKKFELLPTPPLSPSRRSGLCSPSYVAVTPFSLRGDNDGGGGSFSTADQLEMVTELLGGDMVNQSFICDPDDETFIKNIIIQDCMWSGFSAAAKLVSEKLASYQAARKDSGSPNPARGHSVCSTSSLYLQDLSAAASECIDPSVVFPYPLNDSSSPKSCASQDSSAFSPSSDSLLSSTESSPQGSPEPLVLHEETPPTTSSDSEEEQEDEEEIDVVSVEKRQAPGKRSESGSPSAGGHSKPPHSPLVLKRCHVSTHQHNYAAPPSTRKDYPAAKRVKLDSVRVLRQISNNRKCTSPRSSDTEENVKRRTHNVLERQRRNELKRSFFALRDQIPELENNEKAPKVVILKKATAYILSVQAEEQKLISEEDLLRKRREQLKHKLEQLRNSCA

| Compound | outcome |
| --- | --- |
| C[C@@H]1CN([C@H](C)CO)C(=O)c2cc(NC(=O)c3ccncc3)ccc2O[C@@H]1CN(C)C(=O)Nc1ccc(F)cc1 | inactive |
| C[C@@H]1CN([C@@H](C)CO)C(=O)Cc2cc(NC(=O)Nc3ccc(F)cc3)ccc2O[C@@H]1CN(C)C | inactive |
| CN(C)c1nc(N)nc(CSc2ccccn2)n1 | inactive |
| C/C=C(\C)C(=O)O[C@H]1C=CC(=O)O[C@H]1/C=C/[C@H](O)[C@H](C)O | inactive |
| C=C(C(=O)O)C1CCC2(C)CCC(=O)C(C)=C2C1 (stereo not drawn) | inactive |
| C[C@H]1CN([C@@H](C)CO)C(=O)Cc2cc(N(C)C)ccc2O[C@@H]1CN(C)S(=O)(=O)c1ccc(F)cc1 | inactive |
| Cc1ccc(Cn2ncc3c(N4CCN(CCOc5ccc(C)cc5)CC4)ncnc32)cc1 | inactive |
| CCOc1ccc(NC(=O)C2CC(=O)n3c(nc4ccccc43)N2)cc1 (stereo not drawn) | inactive |
| C[C@@H]1CN([C@@H](C)CO)C(=O)Cc2cc(NC(=O)Cc3cn(C)c4ccccc34)ccc2O[C@H]1CN(C)C(=O)NC1CCCCC1 | inactive |
| COC(=O)c1cc(C)sc1NC(=S)Nc1ncn(Cc2ccc(F)cc2Cl)n1 | inactive |
| CC(C)NC(=O)N(C)C[C@H]1OCCCC[C@@H](C)Oc2ccc(NS(C)(=O)=O)cc2C(=O)N([C@H](C)CO)C[C@H]1C | inactive |
| COc1ccc(NC(=O)N(C)C[C@@H]2Oc3ccc(NS(C)(=O)=O)cc3C(=O)N([C@@H](C)CO)C[C@@H]2C)cc1 | inactive |
| CC(C)C[C@](O)(C(=O)OCc1ccc(O[C@@H]2O[C@H](CO)[C@@H](O)[C@H](O)[C@H]2O)cc1)[C@H](O)C(=O)OCc1ccc(O[C@@H]2O[C@H](CO)[C@@H](O)[C@H](O)[C@H]2O)cc1 | inactive |
| O=C1O[C@H](c2ccccc2)[C@H](c2ccccc2)N2[C@H]1[C@@H](C(=O)N1CCN(c3ncccn3)CC1)[C@]1(C(=O)Nc3ccccc31)[C@H]2c1ccc(OCCO)cc1 | inactive |
| COc1ccc(S(=O)(=O)N(C)C[C@@H]2Oc3ncc(C#Cc4ccc(F)cc4)cc3C(=O)N([C@H](C)CO)C[C@@H]2C)cc1 | inactive |
| O=C(NCCCn1ccnc1)c1cnn2c(C(F)(F)F)cc(-c3ccccc3)nc12 | inactive |
| CNC[C@@H]1Oc2ccc(NC(=O)CCC(F)(F)F)cc2C(=O)N([C@@H](C)CO)C[C@@H]1C | inactive |

| Compound | outcome |
| --- | --- |
| C[C@@H]1CN([C@H](C)CO)C(=O)CCCn2cc(nn2)CO[C@@H]1CN(C)C(=O)Nc1ccc(-c2cccs2)cc1 | inactive |
| Cc1scc(C(=O)NCCc2ccc(S(N)(=O)=O)cc2)c1-c1ccccc1 | inactive |
| O=C1O[C@@H](c2ccccc2)[C@@H](c2ccccc2)N2[C@@H](c3ccccc3OCCO)[C@]3(C(=O)Nc4ccccc43)[C@@H](C(=O)N3CCCCCCC3)[C@H]12 | active |
| NC(=O)NCC#Cc1ccc2c(c1)[C@]1(C(=O)N2)[C@H](C(=O)Nc2nc3ccccc3s2)[C@H]2C(=O)O[C@H](c3ccccc3)[C@H](c3ccccc3)N2[C@@H]1c1ccc(OCCO)cc1 | inactive |
| C[C@@H]1CCCCO[C@@H](CN(C)C(=O)Cc2ccccc2)[C@H](C)CN([C@@H](C)CO)C(=O)c2cc(NC(=O)Nc3ccc(F)cc3)ccc2O1 | active |
| O=C(O)CCC(=O)Nc1ccc(-c2nc3ccccc3o2)cc1 | inactive |
| C[C@@H]1CCCCO[C@H](CN(C)Cc2ccccc2)[C@H](C)CN([C@@H](C)CO)C(=O)c2cc(NS(=O)(=O)c3ccccc3)ccc2O1 | inactive |
| COC1OC(O)C(O)C12CC[C@@]1(O2)[C@H](C)C[C@H]2OC(=O)[C@@]3(C)CCC[C@]1(C)C23 (stereo partly drawn) | inactive |
| C[C@H]1CN([C@@H](C)CO)C(=O)c2cc(NC(=O)Cn3cnnn3)ccc2O[C@H]1CN(C)C(=O)NC1CCCCC1 | inactive |
| Cc1cc2c(=O)n(C)c(SCC(=O)c3cc4ccccc4o3)nc2s1 | inactive |
| COc1ccc(S(=O)(=O)N(C)C[C@H]2Oc3c(NC(=O)C4CCOCC4)cccc3C(=O)N([C@@H](C)CO)C[C@@H]2C)cc1 | inactive |
| C[C@@H]1CCCCO[C@H](CN(C)C(=O)Nc2ccccc2)[C@H](C)CN([C@@H](C)CO)C(=O)c2cc(N(C)C)ccc2O1 | inactive |
| Cc1noc(C)c1S(=O)(=O)Nc1ccc2c(c1)C(=O)N([C@H](C)CO)C[C@@H](C)[C@@H](CN(C)Cc1ccccc1)OCCCC[C@@H](C)O2 | inactive |
| C[C@H](CO)N1C[C@H](C)[C@H](CN(C)Cc2ccc(C(=O)O)cc2)Oc2ccc(NC(=O)NC3CCCCC3)cc2C1=O | inactive |
| C[C@H]1CN([C@@H](C)CO)C(=O)c2cc(NS(=O)(=O)c3ccccc3)ccc2O[C@@H]1CN(C)C(=O)NC1CCCCC1 | inactive |
| CCn1c(SCC(=O)Nc2sc3c(c2C#N)CCCC3)nnc1-c1ccccc1O | inactive |

Reference: PubChem BioAssay AID624141 (Broad Institute, 2012)
